# Measurements as given in PubChem BioAssay AID1745850 (National Center for Advancing Translational Sciences (NCATS), 2022).
# In all, about 2,100 compounds went through this assay and about 260 (12%) were called active. Roughly 58% stayed inconclusive and do not appear here. The list shows a part of the results. A number with no mark means an inactive call. Calls come from the whole dose curve; as a rule, active = well fitted cell-killing curve with a large enough effect; inconclusive = small, poorly fitted or top-dose-only effect, or effect the other way; inactive = flat fitted curve, though single readings scatter.
# Test: Viability Counterscreen for Confirmatory qHTS for Inhibitors of ATXN expression; note: nearly all actives have a fitted effect of over 50% in size
# Details: HEK-293 ATXN2-luc cells viability, CellTiter-Fluor, 24 h; activity change, negative = cytotoxicity: at the top concentration
# Procedure, shortened: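 Luminescence read-out (SteadyGlo, 5 min) followed a 30 min Gly-Phe-AFC (25 uM final) viability fluorescence read. ATXN2-luciferase reporter cells were exposed 24 h to a dilution series. Medium-only wells served as the 100% inhibition reference.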
# Potency is the fitted concentration of half-maximal effect.
Compound,"activity change, negative = cytotoxicity",Potency
Cc1cccn2c(=O)c3cc(C(=O)NCCN4CCOCC4)c(=N)n(Cc4ccc(F)cc4)c3nc12,-4.46% [at 57.5 µM],–
CC(=O)Nc1ccc(CNc2nc3cc(-c4ccccc4C)sc3c(=O)n2C)cc1,-25% [at 57.5 µM],–
CC(=O)Nc1ccc(CNc2nc(NC(C)C)nc3cc(-c4ccccc4)sc23)cc1,–,25.1 µM (active)
Cc1ccc(Cc2cnc(N3C(=N)SC(C)C3=O)s2)cc1 (stereo not given),-8.77%,–
CCCCOc1ccccc1NC(=O)Cn1c(-c2nonc2N)nc2ccccc21,–,11.2 µM (active)
CCC(=O)OCCNc1cc(Sc2nc3ccccc3[nH]2)c2nonc2c1[N+](=O)[O-],–,3.16 µM (active)
CC(=O)c1sc(C(C)(C)C)cc1NC(=O)/C=C/C(=O)O,-20% [at 57.5 µM],–
Cc1nc2ncnn2c(N2CCN(c3cccc(C(F)(F)F)c3)CC2)c1C,-26.9%,–
COc1ccc(NS(=O)(=O)c2ccc(C(=O)Nc3c(C)n(C)n(-c4ccccc4)c3=O)cc2)cc1,-6.96%,–
CCN(c1ccccc1)S(=O)(=O)c1ccc(C(=O)N(CCCN(C)C)c2nc3c(C)cccc3s2)cc1,–,20 µM (active)
Cc1ccc(/C=C2\SC(=S)N(CCCC(=O)Nc3ccc(O)cc3)C2=O)cc1,-6.29%,–
CCCCSc1nc(C)cc(SCC(=O)N/N=C/c2cccc(OC)c2O)n1,-21.9%,–
Cn1c(/C=C/c2ccc(Cl)cc2)c([N+](=O)[O-])c(=O)n(C)c1=O,–,22.4 µM (active)
Cc1csc2c(N3CCN(C(=O)Nc4ccc(Cl)c(Cl)c4)CC3)ncnc12,-12.7%,–
Cc1cc(NC(c2cccnc2)c2ccc3cccnc3c2O)no1 (stereo not given),–,8.91 µM (active)
Cc1ccc(C(=O)N(C)CC(=O)Nc2ccc(Cl)c(C(F)(F)F)c2)cc1S(=O)(=O)N1CCCCC1,–,25.1 µM (active)
CC(=O)c1cccc(-c2ccnc3c2CC(C(=O)Nc2ccc(F)c(Cl)c2)O3)c1 (stereo not given),-26.8%,–
CCc1noc(C)c1C(=O)N1CCSC1=Nc1cccc(Cl)c1C,-17.3% [at 57.5 µM],–
O=C1C=C(Nc2ccccc2O)c2ccccc2C1=O,–,20 µM (active)
O=S(=O)(Nc1cccc2cccnc12)c1ccccc1,–,1.78 µM (active)
COc1ccc(O)c(/C=N/NC(=O)CSc2nnc(C)n2-c2ccccc2)c1,-23.6%,–
CCOC(=O)Cn1cc(C(=O)c2ccco2)c2ccccc21,-8.35%,–
CCCCn1c(SCC(=O)Nc2cc(C(F)(F)F)cc(C(F)(F)F)c2)nnc1C(CC)N(C)C (stereo not given),-21.7%,–
COc1cc2c(cc1OC)C(C)N(C(=O)c1cc3c(s1)-c1ccccc1OC3)CC2 (stereo not given),-24.3% [at 57.5 µM],–

Compound,"activity change, negative = cytotoxicity",Potency
CC(C)C(=O)NC(c1cccc([N+](=O)[O-])c1)c1ccc2cccnc2c1O (stereo not given),–,7.94 µM (active)
COc1cc(-c2nnc(SCC(=O)N(Cc3ccccc3)C(C)(C)C)o2)cc(OC)c1OC,-20.5%,–
CCc1ccc(-c2nc(CS(=O)CC(=O)NCc3ccco3)c(C)o2)cc1 (stereo not given),-6.43%,–
Cc1ccc2nc3cc([N+](=O)[O-])cc([N+](=O)[O-])c3cc2c1,–,17.8 µM (active)
Cc1c(N=C2N=C(NC(=O)c3ccc(F)cc3)c3ccccc32)c(=O)n(-c2ccccc2)n1C,-23.7%,–
C=CCOc1ccc(CNc2ccc3[nH]c(=O)[nH]c3c2)cc1OC,-14.9% [at 57.5 µM],–
COc1ccccc1-c1ccc2c(c1)C(C)(Cc1cccc(F)c1)C(=O)N2 (stereo not given),-27.1% [at 57.5 µM],–
CC[C@@H]1C(c2cccc(Cl)c2)=NN(c2ccc(Br)cc2)[C@H]1C(=O)N1CCOC1=O,11.8% [at 57.5 µM],–
COc1cc(/C=C2\SC(=O)N(CC(=O)Nc3ccccc3F)C2=O)cc(Cl)c1O,6.65%,–
CCOc1ccc(S(=O)(=O)NCCC(=O)N2CC=C(c3ccccc3)CC2)cc1,-15.3% [at 57.5 µM],–
Nc1nc(NCCCN2CCOCC2)nc(Nc2ccccc2F)c1[N+](=O)[O-],-10.7% [at 57.5 µM],–
CC(C)(C)c1ccc(NC(=O)N2CCCN(c3c(Cl)cncc3Cl)CC2)cc1,-10.7% [at 57.5 µM],–
COc1ccc(/C=C2\CN(Cc3ccccc3)C/C(=C\c3ccc(OC)c(O)c3)C2=O)cc1O,–,12.6 µM (active)
Nc1c(C(=O)NCc2ccccc2)c2nc3ccccc3nc2n1-c1ccc2c(c1)OCO2,-23.9%,–
CC(C)(C)c1ccc(Oc2ccc(N)cn2)cc1,-2.49% [at 57.5 µM],–
CCn1c2ccccc2c2cc(NC(=O)COC(=O)c3cccc(S(=O)(=O)NC)c3)ccc21,-19.4% [at 57.5 µM],–
CCCOc1ccccc1C1NC(=O)NC(C)=C1C(=O)OCc1ccccc1 (stereo not given),-14%,–
C/C(=N\NC(=O)c1ccc(CN2CCc3ccccc3C2)cc1)c1ccccc1O,-15.3%,–
O=C(Nc1cccc(S(=O)(=O)C(F)F)c1)c1ccc(Cl)c(S(=O)(=O)N2CCOCC2)c1,–,28.2 µM (active)
COc1cc(Nc2ncc3c(n2)CCN(C(=O)Nc2ccc(C(C)C)cc2)C3)cc(OC)c1OC,-27.8%,–
C/C(=N\NC(=O)c1cccc2ccccc12)c1ccccn1,–,6.31 µM (active)
CCN1C(=O)/C(=C/c2nc3ccccc3c(=O)n2-c2ccccc2)c2ccccc21,–,25.1 µM (active)
O=C(/C=C/c1ccc(Cl)cc1)Nc1ccc(CN2CCOCC2)cc1,-13.1%,–
Cc1ccc(-c2nc3cc(Br)cnc3nc2-c2ccc(C)cc2)cc1,-4.19%,–

Compound,"activity change, negative = cytotoxicity",Potency
Cc1ccc2nc(SCc3ccc([N+](=O)[O-])cc3)[nH]c2c1,-12.6%,–
CCOC(=O)C(C(C)=O)c1c(Br)c(O)c(O)c2c(C(=O)c3ccc(C)cc3)coc12 (stereo not given),–,15.8 µM (active)
CCOC(=O)c1ccc(/C=C2/C=C(c3ccccc3)N(c3ccc(Cl)c(C(=O)O)c3)C2=O)cc1,-28.3% [at 57.5 µM],–
Cc1ccc(Nc2c(-c3ccccn3)nc3cc(C)ccn23)cc1,–,10 µM (active)
CCOc1ccc(/C=N/NC(=O)C(O)c2ccccc2)c(O)c1 (stereo not given),-15.3%,–
CC(C)(C)NCC(=Cc1ccccc1)C(=O)c1ccccc1,–,3.55 µM (active)
N#Cc1nc(COc2ccc(-c3ccccc3)cc2)oc1NCc1cccnc1,-11.9%,–
O=C(Nc1cccc2cccnc12)c1csc(COCCO)n1,-16.4% [at 57.5 µM],–
Cc1ccnc(NC(=O)CCCc2c[nH]c3ccccc23)c1,-2.93%,–
O=C(CSc1nc2ncc(Br)cc2[nH]1)Nc1ccccc1-c1ccccc1,-20.4% [at 57.5 µM],–
CCOC(=O)C(CC)(CC)C(=O)/C=C/c1ccc(OC)cc1,-4.72% [at 57.5 µM],–
c1ccc(CN=C(NCc2ccccc2)NCc2ccccc2)cc1,–,31.6 µM (active)
CCCCC(=O)OCC(=O)C1(O)Cc2c(O)c3c(c(O)c2C(OC2CC(NC(=O)C(F)(F)F)C(O)C(C)O2)C1)C(=O)c1c(OC)cccc1C3=O (stereo not given),–,15.8 µM (active)
COc1ccc(/C=C2/CSC/C(=C/c3ccc(OC)c(OC)c3)C2=O)cc1OC,–,11.2 µM (active)
O=C(CNS(=O)(=O)c1ccc([N+](=O)[O-])cc1)N/N=C/c1ccc(O)cc1O,-28.9%,–
O=[N+]([O-])c1ccc(O)c2ncccc12,–,11.2 µM (active)
Cn1nnnc1Sc1ncnc2scc(Br)c12,–,20 µM (active)
Cn1c(/C=C/c2ccc(Cl)cc2Cl)c([N+](=O)[O-])c(=O)n(C)c1=O,–,22.4 µM (active)
COc1cc2[nH]c(=O)n(CCCCCC(=O)N3CC=C(c4ccccc4)CC3)c(=O)c2cc1OC,–,3.16 µM (active)
COc1ccc(CCNC2=C(Cl)C(=O)N(Cc3ccccc3)C2=O)cc1OC,-4.27%,–
CC(Sc1ccc(Cl)cc1)C(=O)NNC(=O)c1ccccc1O (stereo not given),-10%,–
Fc1ccc2[nH]c3c(N4CCSCC4)ncnc3c2c1,–,25.1 µM (active)
COc1cc(C=CC(=O)c2cc(OC)c(OC)c(OC)c2)cc(OC)c1OC,–,17.8 µM (active)
CCN(CC)S(=O)(=O)c1ccc(N/N=C/c2cc(OC)ccc2O)nc1,-10.2%,–

Compound,"activity change, negative = cytotoxicity",Potency
Cn1c(CCc2nc3ccccc3[nH]2)nnc1SCC#N,-10.6% [at 57.5 µM],–
CCOCCn1ccc2c(OCC(=O)Nc3ccc(OC)c(OC)c3)cccc2c1=O,-12%,–
Clc1c(Cl)c(Cl)c2n[nH]nc2c1Cl,-17.4% [at 57.5 µM],–
Nc1ccn(C2OC(COP(=O)(O)O)C(O)C2O)c(=O)n1 (stereo not given),-26.7% [at 57.5 µM],–
CC(C)n1c(NCc2cc(Cl)ccc2O)nc2ccccc21,-0.178%,–
CC1(C)COCN1S(=O)(=O)c1ccc(C(=O)Nc2nnc(-c3ccc(Cl)s3)o2)cc1,-17.8%,–
Cc1cc2sc3ccc(C#CC4(O)CCCCC4)cc3c(=O)c2cc1C,-17.5% [at 57.5 µM],–
CC1(S(=O)(=O)O)CC(=O)c2ccccc2C1=O (stereo not given),3.58% [at 57.5 µM],–
NNc1nc(N)c2c(n1)-c1ccccc1CC21CCCC1,-20.9% [at 57.5 µM],–
O=C(NCc1ccco1)c1ccc(-c2cccc(Cl)c2)o1,-12.3% [at 57.5 µM],–
CCC(C)(C)c1ccc(Oc2ccc(N)cc2)cc1,-9.83% [at 57.5 µM],–
Cc1cc(C)c(C(O)c2ncc(-c3cccc4ccccc34)[nH]2)c(C)c1 (stereo not given),-7.41%,–
CCN(CC)c1nc(-c2ccccn2)nc(-c2ccccc2)c1C#N,–,8.91 µM (active)
Cc1ccsc1/C=C/C1=Cc2c(sc(NC(=O)CSc3n[nH]c(N)n3)c2C#N)C(C)(C)C1,-24.8% [at 57.5 µM],–
CCCCN1C(=O)/C(=C2/Sc3ccccc3N2C)S/C1=N\c1ncn[nH]1,-13.9% [at 57.5 µM],–
CC1(C)CC(N2CCN(Cc3ccccc3)CC2)=CC(=[N+]2CCCCC2)C1,-29.1% [at 57.5 µM],–
CC1(C)Cc2ccccc2C2=NNC(=O)C2=N1,–,28.2 µM (active)
CCOC(=O)c1c(SCCN2CCCC2)n(-c2ccccc2)c(=S)n(-c2ccccc2)c1=O,–,2.51 µM (active)
N#Cc1c(Oc2ccc3ccccc3c2)sc(C(=O)c2ccccc2)c1N,-25.3% [at 57.5 µM],–
OC(c1ccc(Cl)cc1)c1ncc(-c2cccc(C(F)(F)F)c2)[nH]1 (stereo not given),2.6%,–
COc1ccc2c(c1)CC(N1CCN(C)CC1)c1cc(OC)ccc1S2 (stereo not given),–,28.2 µM (active)
O=C(NCC(=O)N1CC(O)CC1C(=O)N1CCCC1C(=O)OCc1ccccc1)OCc1ccccc1 (stereo not given),-12%,–
CC(C)C(=O)Nc1ccc(C(=O)N/N=C/c2cc(Br)cc(Br)c2O)cc1,–,28.2 µM (active)
